Results filed as inconclusive are left out. Some structures have more than one record in an assay (separate samples or runs), and their calls can disagree. Activity calls are given as the source filed them. Unless noted, calls follow the shape of the dose curve; as a rule, active = well fitted curve in the direction sought with a large enough effect in the repeat runs; inconclusive = weak or mixed curves; inactive = no such curve, though single readings can be large; an effect the other way counts as inactive or inconclusive.
What was measured:
[1] = qHTS assay to identify aromatase inhibitors - cell viability counter screen (AID 743084);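 also: cells stimulated with testosterone during compound exposure; nearly all actives have a fitted effect of over 55% in size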; also: potency is read from the fitted curve at half-maximal effect
[2] = target: Aryl hydrocarbon receptor (Homo sapiens) (UniProt P35869); assay: qHTS assay to identify small molecule that activate the aryl hydrocarbon receptor (AhR) signaling pathway (AID 743085); also: nearly all actives have a fitted effect of over 15% in size; also: potency is read from the fitted curve at half-maximal effect;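 as to activation: HG2L7.5c1 human HepG2 liver cells with stably integrated DRE-driven firefly reporter; series mostly up to about 70 µM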
Aryl hydrocarbon receptor (Homo sapiens), sequence (P35869 whole entry, looked up): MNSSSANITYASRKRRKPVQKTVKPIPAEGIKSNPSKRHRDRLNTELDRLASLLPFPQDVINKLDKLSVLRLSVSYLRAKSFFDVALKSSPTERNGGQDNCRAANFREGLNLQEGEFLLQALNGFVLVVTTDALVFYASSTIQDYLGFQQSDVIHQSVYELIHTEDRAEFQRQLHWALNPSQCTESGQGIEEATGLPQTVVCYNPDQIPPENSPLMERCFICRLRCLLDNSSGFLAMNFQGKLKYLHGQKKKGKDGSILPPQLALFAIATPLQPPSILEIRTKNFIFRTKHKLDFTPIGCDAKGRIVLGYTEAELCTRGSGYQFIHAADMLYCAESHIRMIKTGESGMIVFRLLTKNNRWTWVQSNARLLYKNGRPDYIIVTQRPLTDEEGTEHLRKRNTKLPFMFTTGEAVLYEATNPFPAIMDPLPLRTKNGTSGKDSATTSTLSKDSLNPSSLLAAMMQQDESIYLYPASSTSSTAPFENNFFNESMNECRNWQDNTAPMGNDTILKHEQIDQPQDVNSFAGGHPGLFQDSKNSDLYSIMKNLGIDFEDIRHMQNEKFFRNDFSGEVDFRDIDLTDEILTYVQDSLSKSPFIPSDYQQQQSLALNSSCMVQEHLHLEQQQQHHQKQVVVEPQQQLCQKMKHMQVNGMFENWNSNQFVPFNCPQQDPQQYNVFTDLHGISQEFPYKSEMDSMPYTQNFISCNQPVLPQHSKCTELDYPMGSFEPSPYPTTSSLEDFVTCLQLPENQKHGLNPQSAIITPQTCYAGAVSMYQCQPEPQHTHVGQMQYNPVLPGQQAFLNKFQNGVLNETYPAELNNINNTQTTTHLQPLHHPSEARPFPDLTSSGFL
Method in brief: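 Luminescence read-out: ONE-Glo reagent, 30 min at room temperature, in HG2L7.5c1 HepG2 reporter cells treated 24 h at 37C. Viability was measured beforehand by CellTiter-Fluor fluorescence after 30 min at 37C.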

[3] = qHTS assay to identify small molecule that activate the aryl hydrocarbon receptor (AhR) signaling pathway - cell viability counter screen (AID 743086); also: nearly all actives have a fitted effect of over 45% in size; also: potency is read from the fitted curve at half-maximal effect
Method in brief: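 HepG2-AhR-luc (HG2L7.5c1) cells, 4000/well, treated 24 h at 37 C with compound; viability measured as CellTiter-Fluor fluorescence after 30 min in the same wells as the luciferase read.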

[4] = target: Peroxisome proliferator-activated receptor gamma (Homo sapiens) (UniProt P37231); assay: qHTS assay to identify small molecule agonists of the peroxisome proliferator-activated receptor gamma (PPARg) signaling pathway (AID 743094; active = well fitted activation curve with a large enough effect in the signal ratio in the repeat runs, not every such curve was filed as active; the % refers to the signal ratio)
Peroxisome proliferator-activated receptor gamma (Homo sapiens), sequence (P37231 whole entry, looked up): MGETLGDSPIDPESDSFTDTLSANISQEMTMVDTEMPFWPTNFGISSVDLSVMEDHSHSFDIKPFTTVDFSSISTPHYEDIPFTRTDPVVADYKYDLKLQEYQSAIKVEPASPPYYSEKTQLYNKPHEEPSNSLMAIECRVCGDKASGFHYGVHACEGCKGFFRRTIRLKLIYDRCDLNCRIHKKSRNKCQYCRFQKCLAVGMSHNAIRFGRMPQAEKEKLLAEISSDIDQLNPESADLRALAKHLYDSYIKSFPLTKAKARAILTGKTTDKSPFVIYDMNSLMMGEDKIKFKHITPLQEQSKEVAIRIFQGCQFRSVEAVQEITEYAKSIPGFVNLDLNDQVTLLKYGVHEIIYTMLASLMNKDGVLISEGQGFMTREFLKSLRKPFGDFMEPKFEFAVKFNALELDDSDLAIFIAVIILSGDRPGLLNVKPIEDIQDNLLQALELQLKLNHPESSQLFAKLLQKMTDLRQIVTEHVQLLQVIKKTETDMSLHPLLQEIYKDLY
Method in brief: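 GeneBLAzer PPARg UAS-bla HEK293H cells were plated, rested 5 h, then exposed to compounds for 17 h at 37C. Beta-lactamase activity was read by LiveBLAzer B/G FRET substrate fluorescence after 1 h at room temperature.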

[5] = target: Peroxisome proliferator-activated receptor gamma (Homo sapiens) (UniProt P37231); assay: qHTS assay to identify small molecule antagonists of the peroxisome proliferator-activated receptor gamma (PPARg) signaling pathway (AID 743191; calls by dose curve; also: series mostly up to about 63 µM; nearly all actives have a fitted effect of over 30% in size)
Method in brief: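 GeneBLAzer PPARg UAS-bla HEK293H cells, 5 h post-plating, exposed to compounds 17 h at 37C. LiveBLAzer B/G FRET substrate added for 1 h at room temperature; beta-lactamase reporter read by fluorescence intensity.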

[6] = qHTS assay to identify small molecule antagonists of the peroxisome proliferator-activated receptor gamma (PPARg) signaling pathway - cell viability counter screen (AID 743194); conditions: Potency: co-treated with 50 nM rosiglitazone; also: nearly all actives have a fitted effect of over 55% in size
Method in brief: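 Cytotoxicity counter screen in PPARg-bla HEK293H cells, same wells as reporter assay. Compounds plus 50 nM rosiglitazone (final) for 17 h at 37 C, then viability read by CellTiter-Glo luminescence.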

[7] = qHTS assay for small molecule agonists of the antioxidant response element (ARE) signaling pathway (AID 743202; active = well fitted activation curve with a large enough effect in the signal ratio in the repeat runs, not every such curve was filed as active; the % refers to the signal ratio)
Method in brief: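 ARE-bla HepG2 cells (beta-lactamase reporter under the antioxidant response element), plated 5 hours, then exposed to compounds 16 hours at 37 C. LiveBLAzer B/G FRET substrate added for 2 hours at room temperature; fluorescence intensity read.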

[8] = qHTS assay for small molecule agonists of the antioxidant response element (ARE) signaling pathway - cell viability counter screen (AID 743203; calls by dose curve; also: nearly all actives have a fitted effect of over 55% in size)
Method in brief: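 ARE-bla HepG2 cells were plated, rested 5 h at 37C/5% CO2, then exposed to compounds in DMSO for 16 h. Viability was read as CellTiter-Glo luminescence after 30 min at room temperature, in the same wells as the ARE screen.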

[9] = qHTS assay for small molecule activators of the heat shock response signaling pathway - cell viability counter screen (AID 743209); also: nearly all actives have a fitted effect of over 50% in size
Method in brief: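 HSE-bla HeLa cells plated overnight, then exposed to Tox21 compounds (23 nL in DMSO) for 5 h at 37 C. After the bla reporter read, CellTiter-Glo was added in the same wells and luminescence read after 30 min at room temperature.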

[10] = qHTS assay for small molecule activators of the heat shock response signaling pathway (AID 743210; active = well fitted activation curve with a large enough effect in the signal ratio in the repeat runs, with a control signal flat, not every such curve was filed as active; the % refers to the signal ratio; also: series mostly up to about 63 µM)
Method in brief: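 HSE-bla HeLa cells (beta-lactamase reporter under heat shock response elements), plated overnight, then exposed to compounds 5 h at 37 C; LiveBLAzer B/G FRET substrate added, 2.5 h at room temperature, fluorescence intensity read.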

[11] = qHTS assay to identify small molecule agonists of the peroxisome proliferator-activated receptor delta (PPARd) signaling pathway - cell viability counter screen (AID 743211); also: nearly all actives have a fitted effect of over 55% in size
Method in brief: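 Read-out: CellTiter-Glo luminescence, 30 min RT, measured in the same wells as the beta-lactamase reporter. Cells: GeneBLAzer PPAR delta UAS-bla HEK293H, 3000 cells/well, compound exposure 17 h at 37C.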

[12] = target: Peroxisome proliferator-activated receptor delta (Homo sapiens) (UniProt Q03181); assay: qHTS assay to identify small molecule agonists of the peroxisome proliferator-activated receptor delta (PPARd) signaling pathway (AID 743212; calls by dose curve)
Peroxisome proliferator-activated receptor delta (Homo sapiens), sequence (Q03181 whole entry, looked up): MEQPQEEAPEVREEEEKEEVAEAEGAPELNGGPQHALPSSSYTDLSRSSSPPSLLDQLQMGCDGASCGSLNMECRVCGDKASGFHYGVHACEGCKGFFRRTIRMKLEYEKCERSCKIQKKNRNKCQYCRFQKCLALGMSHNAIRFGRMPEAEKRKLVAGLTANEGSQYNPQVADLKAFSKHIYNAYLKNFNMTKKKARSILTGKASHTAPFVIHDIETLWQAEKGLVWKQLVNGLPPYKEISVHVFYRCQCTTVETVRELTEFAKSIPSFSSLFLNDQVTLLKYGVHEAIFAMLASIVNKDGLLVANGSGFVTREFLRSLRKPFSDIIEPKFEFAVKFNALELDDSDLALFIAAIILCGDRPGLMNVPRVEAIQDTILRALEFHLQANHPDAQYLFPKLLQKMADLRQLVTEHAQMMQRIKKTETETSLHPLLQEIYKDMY
Method in brief: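 GeneBLAzer UAS-bla HEK293H cells carrying a PPARδ construct were exposed to compounds at 37 °C. Beta-lactamase activity was read by FRET fluorescence after 2 h at room temperature with LiveBLAzer B/G substrate.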

[13] = qHTS assay to identify small molecule antagonists of the peroxisome proliferator-activated receptor delta (PPARd) signaling pathway - cell viability counter screen (AID 743213); also: nearly all actives have a fitted effect of over 50% in size; also: potency is read from the fitted curve at half-maximal effect
Method in brief: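 PPARd-bla HEK293H cells were treated with compounds plus agonist L165041 (300 nM final) for 17 h at 37 C. Viability was then read in the same wells by CellTiter-Glo luminescence after 30 min at room temperature.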

[14] = target: Peroxisome proliferator-activated receptor delta (Homo sapiens) (UniProt Q03181); assay: qHTS assay to identify small molecule antagonists of the peroxisome proliferator-activated receptor delta (PPARd) signaling pathway (AID 743215; active = well fitted inhibition curve with a large enough effect in the signal ratio in the repeat runs, not every such curve was filed as active; the % refers to the signal ratio;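 also: cells stimulated with agonist L165041 at 300 nM final during compound exposure; series mostly up to about 62 µM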)
Method in brief: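 PPARd-bla HEK293H cells (UAS-bla reporter) preincubated 5 h, then given compound plus 300 nM final L165041 agonist for 17 h at 37 C. Beta-lactamase activity read by LiveBLAzer B/G FRET substrate fluorescence after 2 h at room temperature.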

[15] = qHTS assay to identify small molecule agonists of the farnesoid-X-receptor (FXR) signaling pathway - cell viability counter screen (AID 743218); also: nearly all actives have a fitted effect of over 45% in size
Method in brief: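 FXR-UAS-bla HEK 293T cells exposed to compounds for 16 h at 37C. Cytotoxicity read in the same wells by CellTiter-Glo luminescence after 30 min at room temperature, following the beta-lactamase FRET read.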

[16] = qHTS assay to identify small molecule antagonists of the farnesoid-X-receptor (FXR) signaling pathway - cell viability counter screen (AID 743221; active = well fitted cell-killing curve with a large enough effect in the repeat runs, not every such curve was filed as active; also: nearly all actives have a fitted effect of over 50% in size)
Method in brief: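 HEK 293T FXR-bla cells, 5 h pre-incubation; compound + CDCA 50 uM final, 16 h, 37 C; beta-lactamase FRET read first, then CellTiter-Glo luminescence, 30 min RT.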

[17] = target: Vitamin D3 receptor (Homo sapiens) (UniProt P11473); assay: qHTS assay to identify small molecule antagonists of the vitamin D receptor (VDR) signaling pathway (AID 743223; active = well fitted inhibition curve with a large enough effect in the signal ratio in the repeat runs, not every such curve was filed as active; the % refers to the signal ratio)
Vitamin D3 receptor (Homo sapiens), sequence (P11473 whole entry, looked up): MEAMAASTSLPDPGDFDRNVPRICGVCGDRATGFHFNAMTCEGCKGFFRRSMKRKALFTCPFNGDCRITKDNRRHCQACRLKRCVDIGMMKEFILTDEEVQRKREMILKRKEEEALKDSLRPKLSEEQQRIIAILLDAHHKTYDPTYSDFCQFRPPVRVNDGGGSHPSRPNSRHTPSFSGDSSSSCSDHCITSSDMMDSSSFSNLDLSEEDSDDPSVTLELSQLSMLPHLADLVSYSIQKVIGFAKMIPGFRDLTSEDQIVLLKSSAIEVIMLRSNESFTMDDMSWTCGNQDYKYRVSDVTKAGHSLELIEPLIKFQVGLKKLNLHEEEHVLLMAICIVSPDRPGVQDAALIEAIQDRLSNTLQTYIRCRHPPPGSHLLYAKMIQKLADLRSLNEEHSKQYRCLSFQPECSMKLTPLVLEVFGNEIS
Method in brief: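 Beta-lactamase reporter read-out: FRET substrate fluorescence after 2 h at room temperature, following 16 h exposure of VDR-bla cells to test compound plus 3 nM (final) 1alpha,25-dihydroxyvitamin D3 agonist at 37C.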

[18] = target: Vitamin D3 receptor (Homo sapiens) (UniProt P11473); assay: qHTS assay to identify small molecule agonists of the vitamin D receptor (VDR) signaling pathway (AID 743222; calls by dose curve)
Method in brief: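 VDR-bla cells plated 4 h at 37 C, then exposed to compounds for 16 h at 37 C. Beta-lactamase reporter activity measured by fluorescence after 2 h room-temperature loading with LiveBLAzer B/G FRET substrate.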

[19] = target: Bile acid receptor (Homo sapiens) (UniProt Q96RI1); assay: qHTS assay to identify small molecule antagonists of the farnesoid-X-receptor (FXR) signaling pathway (AID 743217; active = well fitted inhibition curve with a large enough effect in the signal ratio in the repeat runs, not every such curve was filed as active; the % refers to the signal ratio)
Bile acid receptor (Homo sapiens), sequence (Q96RI1 whole entry, looked up): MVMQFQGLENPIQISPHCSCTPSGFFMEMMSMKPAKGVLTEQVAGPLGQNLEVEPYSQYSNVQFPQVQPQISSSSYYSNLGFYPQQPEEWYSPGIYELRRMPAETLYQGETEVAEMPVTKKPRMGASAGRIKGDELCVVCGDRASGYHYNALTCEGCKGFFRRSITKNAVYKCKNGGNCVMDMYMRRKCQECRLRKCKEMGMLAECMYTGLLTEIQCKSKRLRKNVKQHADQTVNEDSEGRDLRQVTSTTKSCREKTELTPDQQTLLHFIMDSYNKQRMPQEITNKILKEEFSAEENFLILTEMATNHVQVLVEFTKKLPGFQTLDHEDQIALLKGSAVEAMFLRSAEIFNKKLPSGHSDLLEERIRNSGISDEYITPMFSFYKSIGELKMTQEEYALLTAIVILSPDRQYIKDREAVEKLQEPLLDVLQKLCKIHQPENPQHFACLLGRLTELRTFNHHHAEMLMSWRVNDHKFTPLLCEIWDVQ
Method in brief: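 FXR-UAS-bla HEK 293T cells (beta-lactamase reporter) given compound plus chenodeoxycholic acid (50 uM final), 16 h at 37C. LiveBLAzer B/G FRET substrate added for 2 h at room temperature; fluorescence read.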

[20] = target: Bile acid receptor (Homo sapiens) (UniProt Q96RI1); assay: qHTS assay to identify small molecule agonists of the farnesoid-X-receptor (FXR) signaling pathway (AID 743220; active = well fitted activation curve with a large enough effect in the signal ratio in the repeat runs, not every such curve was filed as active; the % refers to the signal ratio)
Method in brief: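 Beta-lactamase reporter under UAS control in GeneBLAzer FXR HEK 293T cells (5000/well) measured with LiveBLAzer FRET substrate after 2 h at room temperature. Compound exposure lasted 16 h at 37C.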

Measured: Potency

C1CCNCC1
inactive: [1] | [2] | [3] | [4] | [5] | [6] | [7] | [8] | [9] | [10] | [11] | [12] | [13] | [14] | [15] | [16] | [17]

CCOP(=S)(OCC)Oc1ccc(S(C)=O)cc1 (stereo not drawn)
active: [2] 10.9 µM
inactive: [1] | [3] | [4] | [5] | [6] | [7] | [8] | [9] | [10] | [11] | [12] | [13] | [14] | [15] | [16] | [18] | [17]

CC(C)c1ccc(NC(=O)N(C)C)cc1
active: [2] 68.5 µM
inactive: [1] | [3] | [4] | [5] | [6] | [7] | [8] | [9] | [11] | [13] | [14] | [15] | [16] | [18] | [17]

C1CS1
inactive: [1] | [2] | [3] | [4] | [5] | [6] | [7] | [9] | [10] | [11] | [12] | [13] | [14] | [15] | [16]

CON(C)C(=O)Nc1ccc(Cl)cc1
active: [2] 27.3 µM
inactive: [1] | [3] | [4] | [5] | [6] | [7] | [9] | [10] | [11] | [13] | [14] | [19] | [15] | [20] | [16] | [18] | [17]

O=C(N[C@H]1CN2CCC1CC2)c1ccc2c(c1)OCCO2
inactive: [1] | [2] | [3] | [4] | [5] | [6] | [7] | [8] | [9] | [10] | [11] | [13] | [15] | [16] | [17]

Oc1cccc(Cl)c1
inactive: [1] | [2] | [3] | [4] | [5] | [6] | [7] | [8] | [9] | [11] | [19] | [15] | [20] | [16] | [18] | [17]

CCCC[N+](CCCC)(CCCC)CCCC
inactive: [1] | [2] | [3] | [4] | [5] | [6] | [7] | [8] | [9] | [11] | [13] | [16] | [18]

CCc1cnc(C2=NC(C)(C(C)C)C(=O)N2)c(C(=O)O)c1 (stereo not drawn)
inactive: [1] | [2] | [3] | [4] | [5] | [6] | [7] | [8] | [9] | [11] | [12] | [13] | [14] | [15] | [16] | [18] | [17]

O=C(O)C(Cl)(Cl)Br
inactive: [1] | [2] | [3] | [4] | [5] | [6] | [7] | [8] | [9] | [10] | [11] | [12] | [14] | [19] | [15] | [20] | [16] | [17]

CN(C1CCCCC1)C1CCCCC1
inactive: [1] | [2] | [3] | [4] | [5] | [6] | [7] | [8] | [9] | [10] | [11] | [12] | [13] | [14] | [15] | [16] | [18] | [17]

CN(C)N
inactive: [1] | [2] | [3] | [4] | [5] | [6] | [7] | [8] | [9] | [10] | [11] | [13] | [14] | [15] | [16] | [18] | [17]

CCCCCBr
inactive: [1] | [2] | [3] | [4] | [5] | [6] | [7] | [8] | [9] | [10] | [11] | [14] | [15] | [16] | [18] | [17]

C[C@H]1O[C@H](OC2[C@@H](O)[C@@H](O)C(O)[C@H](O)[C@H]2O)[C@@H](N)C[C@@H]1N=C(N)C(=O)O (stereo partly drawn)
inactive: [1] | [2] | [3] | [4] | [5] | [6] | [7] | [8] | [9] | [10] | [11] | [13] | [14] | [15] | [16]

CCCCCl
inactive: [1] | [2] | [3] | [4] | [5] | [6] | [7] | [8] | [9] | [10] | [11] | [13] | [14] | [19] | [15] | [20] | [18]

C[Si](Cn1cncn1)(c1ccc(F)cc1)c1ccc(F)cc1
active: [3] 28.2 µM | [13] 38.9 µM
inactive: [2] | [4] | [5] | [6] | [7] | [8] | [9] | [11] | [12] | [20]
63.1 µM (active) and inactive: [1]

COC1CC(=C(c2cccs2)c2cccs2)C[N+](C)(C)C1 (stereo not drawn)
inactive: [1] | [2] | [3] | [4] | [5] | [6] | [7] | [9] | [10] | [11] | [12] | [13] | [14] | [19] | [15] | [20] | [16] | [18] | [17]

Reference: PubChem BioAssay (Tox21)
